# In paper PMC5540273 (PLoS ONE, 2017):
# How the values were obtained:
# Conditions in all cases: concentration: 1 μM,replicates: in singlicate; n = 1
# [1] = system: CLK3
# [2] = system: CLK4
# [3] = system: CSF1R-autoinhibited
# [4] = system: CSF1R
# [5] = system: CSK
# [6] = system: CSNK1A1L
# [7] = system: CSNK1A1
# [8] = system: CSNK1D
# [9] = system: CSNK1E
# [10] = system: CSNK1G1
# [11] = system: CSNK1G2
# [12] = system: CSNK1G3
# [13] = system: CSNK2A1
# [14] = system: CSNK2A2
# [15] = system: T1, CTK
# T1 construct: gene MATK
# [16] = system: DAPK1
# [17] = system: DAPK2
# [18] = system: DAPK3
# [19] = system: T2, DCAMKL1
# T2 construct: gene DCLK1
# [20] = system: CLK2
# 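Note: KINOMEscan kinase panel screen.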
smiles,measurement,setting,value
CNC(=O)c1ccccc1Sc1ccc2c(/C=C/c3ccccn3)n[nH]c2c1,%Inh,[1],0%
same,%Inh,[2],0%
same,%Inh,[3],86%
same,%Inh,[4],99.9%
same,%Inh,[5],3%
same,%Inh,[6],10%
same,%Inh,[7],23%
same,%Inh,[8],10%
same,%Inh,[9],0%
same,%Inh,[10],0%
same,%Inh,[11],18%
same,%Inh,[12],0%
same,%Inh,[13],0%
same,%Inh,[14],0%
same,%Inh,[15],8%
same,%Inh,[16],0%
same,%Inh,[17],0%
same,%Inh,[18],0%
same,%Inh,[19],31%
O=C(NCCCN1CCOC1=O)c1cnc(NCc2cc(Cl)ccc2Cl)nc1NC1CCCC1,%Inh,[20],1%
same,%Inh,[1],0%
same,%Inh,[2],4%
same,%Inh,[3],12%
same,%Inh,[4],32%
same,%Inh,[5],12%
same,%Inh,[6],5%
same,%Inh,[7],34%
same,%Inh,[8],12%
same,%Inh,[9],76%
same,%Inh,[10],0%
same,%Inh,[11],3%
same,%Inh,[12],0%
same,%Inh,[13],16%
same,%Inh,[14],23%
same,%Inh,[15],0%
same,%Inh,[16],3%
same,%Inh,[17],7%
same,%Inh,[18],12%
same,%Inh,[19],28%
C[C@@H](Oc1cc(-c2cnn(C3CCNCC3)c2)cnc1N)c1c(Cl)ccc(F)c1Cl,%Inh,[20],9%
same,%Inh,[1],1%
same,%Inh,[2],0%
same,%Inh,[3],82%
same,%Inh,[4],93.8%
same,%Inh,[5],24%
same,%Inh,[6],0%
same,%Inh,[7],38%
same,%Inh,[8],14%
same,%Inh,[9],6%
same,%Inh,[10],8%
same,%Inh,[11],0%
same,%Inh,[12],0%
same,%Inh,[13],18%
same,%Inh,[14],0%
same,%Inh,[15],13%
same,%Inh,[16],10%
same,%Inh,[17],1%
same,%Inh,[18],15%
same,%Inh,[19],88%
C[C@@H]1CCN(C(=O)CC#N)C[C@@H]1N(C)c1ncnc2[nH]ccc12,%Inh,[20],4%
same,%Inh,[1],0%
same,%Inh,[2],0%
same,%Inh,[3],0%
same,%Inh,[4],3%
same,%Inh,[5],0%
same,%Inh,[6],0%
same,%Inh,[7],21%
same,%Inh,[9],0%
same,%Inh,[10],15%
same,%Inh,[11],0%
same,%Inh,[12],0%
same,%Inh,[13],0%
same,%Inh,[14],0%
same,%Inh,[15],0%
same,%Inh,[16],10%
same,%Inh,[17],0%
same,%Inh,[18],4%
same,%Inh,[19],0%
COc1ccc(C[C@@H](CN)NC(=O)c2cc(Br)c(-c3ccnc4[nH]ccc34)s2)cc1.Cl.Cl [GSK1389063],%Inh,[20],91.4%
same,%Inh,[1],77%
same,%Inh,[2],95.2%
same,%Inh,[3],0%
same,%Inh,[4],56%
same,%Inh,[5],0%
same,%Inh,[6],81%
same,%Inh,[7],88%
same,%Inh,[8],90%
same,%Inh,[9],95.9%
same,%Inh,[10],33%
same,%Inh,[11],79%
same,%Inh,[12],73%
same,%Inh,[13],57%
same,%Inh,[14],64%
same,%Inh,[15],2%
same,%Inh,[16],26%
same,%Inh,[17],13%
same,%Inh,[18],18%
same,%Inh,[19],64%
C=CC(=O)Nc1cc2c(Nc3ccc(F)c(Cl)c3)ncnc2cc1OCCCN1CCOCC1 [GW781483],%Inh,[20],0%
same,%Inh,[1],0%
same,%Inh,[2],4%
same,%Inh,[3],35%
same,%Inh,[4],13%
same,%Inh,[5],5%
same,%Inh,[6],22%
same,%Inh,[7],0%
same,%Inh,[8],0%
same,%Inh,[9],26%
same,%Inh,[10],0%
same,%Inh,[11],1%
same,%Inh,[12],99.8%
same,%Inh,[13],27%
same,%Inh,[14],16%
same,%Inh,[15],4%
same,%Inh,[16],0%
same,%Inh,[17],0%
same,%Inh,[18],0%
same,%Inh,[19],15%
Cl.Cl.NC[C@H](CC1CCCCC1)NC(=O)c1cc(Br)c(-c2ccnc3[nH]ccc23)s1 [GSK1581427],%Inh,[20],71%
same,%Inh,[1],57%
same,%Inh,[2],69%
same,%Inh,[3],0%
same,%Inh,[4],48%
same,%Inh,[5],0%
same,%Inh,[6],42%
same,%Inh,[7],53%
same,%Inh,[8],86%
same,%Inh,[9],85%
same,%Inh,[10],6%
same,%Inh,[11],26%
same,%Inh,[12],40%
same,%Inh,[13],55%
same,%Inh,[14],0%
same,%Inh,[15],0%
same,%Inh,[16],71%
same,%Inh,[17],12%
same,%Inh,[18],19%
same,%Inh,[19],16%
CCn1c(-c2nonc2N)nc2c(C#CC(C)(C)O)nc(OCCN)cc21.Cl.Cl [GSK902056],%Inh,[20],7%
same,%Inh,[1],27%
same,%Inh,[2],20%
same,%Inh,[3],0%
same,%Inh,[4],11%
same,%Inh,[5],0%
same,%Inh,[6],18%
same,%Inh,[7],0%
same,%Inh,[8],0%
same,%Inh,[9],41%
same,%Inh,[10],0%
same,%Inh,[11],0%
same,%Inh,[12],12%
same,%Inh,[13],0%
same,%Inh,[14],46%
same,%Inh,[15],0%
same,%Inh,[16],0%
same,%Inh,[17],0%
same,%Inh,[18],21%
same,%Inh,[19],0%
Cc1ccc2c(-c3ccncc3)c(-c3ccc(F)cc3)nn2c1.Cl [GW461484],%Inh,[20],0%
same,%Inh,[1],0%
same,%Inh,[2],0%
same,%Inh,[3],8%
same,%Inh,[4],0%
same,%Inh,[5],0%
same,%Inh,[6],39%
same,%Inh,[8],96.9%
same,%Inh,[9],99.5%
same,%Inh,[10],30%
same,%Inh,[11],27%
same,%Inh,[12],27%
same,%Inh,[13],0%
same,%Inh,[14],0%
same,%Inh,[15],0%
same,%Inh,[16],0%
same,%Inh,[17],7%
same,%Inh,[18],5%
same,%Inh,[19],0%
